Assay results published in PubChem BioAssay AID1851 (National Center for Advancing Translational Sciences (NCATS), 2009).
Values joined by “and” are separate entries in the source; they are usually repeats but may differ in a detail not shown here. Equal entries are not always repeated. In all, about 16,000 compounds went through this assay and about 4,000 (25%) were called active. About 26% were inconclusive and are not listed. The call rests on the fitted dose curve; in most records, active means well fitted curve in the direction sought with a large enough effect; inconclusive means small, poorly fitted or top-dose-only effect, or effect the other way; inactive means no such curve, though single readings can be large or run the other way. The list is a sample of the results.

target: Cytochrome P450 2C9 (Homo sapiens) (UniProt P11712); assay: Cytochrome panel assay with activity outcomes; conditions: recombinant CYP, pro-luciferin dealkylation, luminescence, p450-cyp2c9; series mostly up to 57.1 µM; activity, negative = inhibition: at the top concentration
Sequence (P11712 whole entry, looked up): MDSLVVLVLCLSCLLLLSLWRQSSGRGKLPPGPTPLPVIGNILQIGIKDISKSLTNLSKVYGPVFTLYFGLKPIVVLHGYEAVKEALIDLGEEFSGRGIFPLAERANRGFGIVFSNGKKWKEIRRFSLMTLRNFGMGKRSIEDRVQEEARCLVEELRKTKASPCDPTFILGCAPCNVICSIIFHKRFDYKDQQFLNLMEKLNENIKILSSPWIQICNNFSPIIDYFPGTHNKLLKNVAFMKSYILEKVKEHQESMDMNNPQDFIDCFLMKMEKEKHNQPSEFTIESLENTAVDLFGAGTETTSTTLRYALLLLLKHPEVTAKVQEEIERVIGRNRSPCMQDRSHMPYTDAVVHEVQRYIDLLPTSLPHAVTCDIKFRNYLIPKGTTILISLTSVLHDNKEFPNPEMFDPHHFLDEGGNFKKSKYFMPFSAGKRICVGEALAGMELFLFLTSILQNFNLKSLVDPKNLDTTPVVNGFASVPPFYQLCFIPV
On the % scale 0 is the no-effect control and ±100 the full control effect.

activity, negative = inhibition, inactive:
CCOC(=O)CCN1C(=O)[C@H]2[C@@H]3[C@H](O)[C@H](O)CC(=O)[C@H]3CC[C@H]2C1=O 14.8% [at 11.4 µM] and 4.05% [at 11.4 µM], CCSc1nnc(NC(=O)Cc2ccccc2OC)s1 -20.3%, Cc1ccc(S(=O)(=O)N[C@H]2COC(=O)C/C=C\[C@@H](C)[C@H](NS(=O)(=O)c3ccc(C)cc3)COC(=O)[C@H](C)NC(=O)C/C=C\[C@H]2C)cc1 15.4% [at 11.4 µM], CCCCNc1nc(SC)nc2nc[nH]c12 -18.3% [at 11.4 µM], O=C(NNc1cccc(Cl)n1)Nc1ccccc1Cl 2.18%, CCOC(=O)c1ccc(Cl)c(NC(=O)c2ccc(-c3ccccc3)cc2)c1 0.219%, COc1ccc(C(=O)N2CC3(CC(c4cccc([N+](=O)[O-])c4)=NO3)C[C@H]2C(=O)NCC(N)=O)cc1 (some centres undefined) -29.6%, CCCn1cnc2c1c(=O)n(CCCCC(C)=O)c(=O)n2C 4.22%, NCCOB(c1ccccc1)c1ccccc1 -20%, O=C(c1cc(C(F)(F)F)cc(C(F)(F)F)c1)N1CCC[C@@]2(CCN(Cc3nccs3)C2)C1 -1.58%, Cc1ccc(NC(=O)CCSc2nnc3ccccn23)cc1 15.1%, COc1ccccc1-c1cncnc1NCc1cccc(C)c1 -10.6% [at 2.29 µM], Cn1cnc([N+](=O)[O-])c1Sc1nc(N)nc2c1ncn2[C@H]1C[C@H](O)[C@@H](CO)O1 -1.03% [at 11.4 µM], O=C(O)C1CC2(C1)CC(C(=O)O)C2 (centres undefined) -3% [at 11.4 µM], CCCCOC(=O)c1ccc(O)cc1 -30% [at 25.6 µM], Cc1noc(C)c1-c1nccc(N2CCN(C)CC2)n1 14.4% [at 2.29 µM], Cc1noc(C)c1-c1nccc(NCc2cccs2)n1 -12.6% [at 2.29 µM]

AC50, active:
COC(=O)c1cc(NC(=O)N2c3ccccc3Sc3ccccc32)cc(C(=O)OC)c1 3.55 µM, O=C(Cc1ccc(-n2c(=O)[nH]c3ccccc3c2=O)cc1)N1CCN(c2cccc(Cl)c2)CC1 3.55 µM, COc1ccccc1CNc1ncnc2ccc(-c3ccccc3OC)cc12 0.794 µM, CC1CSc2nc3sc4c(c3c(=O)n21)CCCC4 (centres undefined) 14.1 µM, CCn1c(CSCc2ccc(C)cc2)nnc1SCC(=O)NCc1ccccc1 15.8 µM, Cc1ccc(C(C(=O)NCc2ccco2)N(C(=O)CNC(=O)c2cccs2)c2ccc(C)cc2C)cc1 (centres undefined) 0.447 µM, O=C1N=C2SCCN2/C1=C\c1c(Cl)cccc1Cl 15.8 µM, O=[N+]([O-])c1ccc(Nc2nc3ccccc3s2)cc1 1.26 µM
